Sampled rows, rich in hits. Any-hit rate of the full collection: about 5.7%.
AHR activator: activators of human aryl hydrocarbon receptor | activation, % at 5 µM | AHR-responsive luciferase reporter cells, luminescence | P35869 | 320,000 tested, 2.5% active; in the data active = activation above about 47%
Target sequence (P35869 whole entry, looked up): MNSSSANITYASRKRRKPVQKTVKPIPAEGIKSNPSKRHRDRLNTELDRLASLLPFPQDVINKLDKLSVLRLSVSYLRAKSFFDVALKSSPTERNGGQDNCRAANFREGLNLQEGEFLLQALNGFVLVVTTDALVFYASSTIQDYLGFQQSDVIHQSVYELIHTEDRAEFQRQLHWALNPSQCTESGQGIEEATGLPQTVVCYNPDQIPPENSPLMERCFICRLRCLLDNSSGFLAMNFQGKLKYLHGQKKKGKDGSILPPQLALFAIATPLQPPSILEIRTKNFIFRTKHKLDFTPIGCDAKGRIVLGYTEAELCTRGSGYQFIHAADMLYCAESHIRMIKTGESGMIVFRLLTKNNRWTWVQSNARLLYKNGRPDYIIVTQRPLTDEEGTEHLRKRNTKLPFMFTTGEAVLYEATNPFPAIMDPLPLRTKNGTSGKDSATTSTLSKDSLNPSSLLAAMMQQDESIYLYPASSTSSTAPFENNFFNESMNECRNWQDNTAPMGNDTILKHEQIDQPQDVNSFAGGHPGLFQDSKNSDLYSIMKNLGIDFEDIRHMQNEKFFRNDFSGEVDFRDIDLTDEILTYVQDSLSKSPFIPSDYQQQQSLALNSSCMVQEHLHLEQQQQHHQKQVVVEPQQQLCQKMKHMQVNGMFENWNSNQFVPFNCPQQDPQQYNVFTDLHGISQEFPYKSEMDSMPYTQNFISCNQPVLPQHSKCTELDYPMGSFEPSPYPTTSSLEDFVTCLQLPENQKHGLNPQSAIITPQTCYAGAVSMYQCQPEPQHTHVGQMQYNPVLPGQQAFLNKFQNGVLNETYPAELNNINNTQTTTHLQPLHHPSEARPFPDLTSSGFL
hgDAF12 agonist: activates the H. glycines DAF-12 receptor ligand-binding domain. AID 687014. activation, % at 6.8 µM. HEK293 GAL4-hgDAF12 UAS-luciferase reporter, agonist luminescence; normalized to butyrate control. 370,000 tested, 1.8% active;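 active = activation above a cutoff set at the mean of all screened compounds plus 3 SD, cut at about 10% in these data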
hcDAF-12 act: H. contortus DAF-12 activation, primary screen | HEK293 hcDAF-12 lit1-tk-luc reporter, luminescence; 0% DMSO, 100% Δ7-dafachronic acid | activation, % at 6.8 µM | 370,000 tested, 1.4% active | AID 652067;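 active = activation above the mean of all tested compounds plus 3 SD, cut at about 5.5% in these data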
DAX1 inh-1: blocks DAX1 repression of SF-1 activated StAR promoter. 370,000 tested, 1.1% active. inhibition, % at 6.8 µM. HEK293T StAR-luciferase reporter, SF-1/DAX-1 repression relief. AID 652010;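 active = inhibition above the mean over all tested compounds plus 3 SD, cut at about 3.6% in these data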;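 note: higher inhibition means more luminescence from relief of DAX-1 repression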
ssDAF-12 act: activators of S. stercoralis DAF-12 nuclear receptor; activation, % at 6.8 µM; 370,000 tested, 1% active; HEK293 ssDAF-12/GRIP1 lit1-tk-luc reporter, luminescence; % of 3 µM dafachronic acid response; AID 652126;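 active = activation above the mean over all tested compounds plus 3 SD, cut at about 0.9% in these data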
DAX1 inh-2: NR0B1 (DAX1) inhibition; P51843; HEK293 Gal4-DAX1 luciferase reporter, luminescence; inhibition, % at 6.75 µM; 340,000 tested, 0.99% active; AID 504766;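 active = inhibition above the mean over all tested compounds plus 3 SD, cut at about 4.2% in these data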;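 note: inhibition shows as a rise in luminescence from relieved DAX1 repression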
Numbers stand for hits; i = inactive; nt = no result shown; ! = a repeat was not active.

SMILES | AHR activator | hgDAF12 agonist | hcDAF-12 act | DAX1 inh-1 | ssDAF-12 act | DAX1 inh-2
Cc1ccc2c(c1)N1C(=O)c3ccccc3C1C1=C(CC(C)(C)CC1=O)N2 (stereo not drawn) | 50 | i | i | i | i | i
Cc1noc(C(=O)Nc2cccc(O)c2)c1Cl | i | i | 5.6 | i | i | i
CCN(CC)C(=O)c1ccc2c(c1[N+](=O)[O-])C(=O)c1ccccc1C2=O | 78 | nt | nt | nt | nt | nt
COc1ccc(OC)c(N/C(N)=N/c2nc(C)cc(C)n2)c1 | 66 | i | i | i | i | i
O=C(CNC(=O)c1ccc(Cl)cc1Cl)OCC(=O)N1CCCC1=O | i | i | i | i | i | i
NS(=O)(=O)c1ccc(NC(=O)C(=O)NCCC(=O)O)cc1 | i | i | i | i | i | i
COC(=O)c1ccc(C2c3c(oc4ccc(Cl)cc4c3=O)C(=O)N2CCN2CCOCC2)cc1 (stereo not drawn) | i | i | i | i | i | i
Cc1cn2nc(N)c3ccccc3c2n1 | i | i | i | i | i | i
COc1cccc(C(=O)Nc2cccc(SC)c2)c1 | i | i | i | i | i | i
O=C(COC(=O)c1c(F)cccc1F)Nc1ccc(N2CCCCC2)cc1 | i | i | i | i | i | i
COc1ccccc1-n1nnnc1SCC(=O)N1CCCC1=O | i | i | i | i | i | i
O=C(C[C@H]1C/C=C\CC[C@@H](Cc2ccc(F)cc2)C(=O)O[C@@H](c2ccccc2)CNC1=O)N[C@@H](CO)Cc1ccccc1 | i | i | i | i | i | i
CN(Cc1ccon1)C(=O)CC1C(=O)NCCN1CC1CCCCC1 (stereo not drawn) | i | i | i | i | i | i
CCCCC(c1nnnn1C(C)C)N1CCN(C(=O)c2ccco2)CC1 (stereo not drawn) | i | i | i | i | i | i
C=CCNc1nc(-c2sc(NC(C)=O)nc2C)cs1 | i | i | i | i | i | i
O=C1C(C=NCc2ccccn2)=C(O)c2ccccc21 | 60 | i | i | i | i | i
CC(=O)Nc1ccc(S(=O)(=O)NC2=C(N3CCN(c4ccc(F)cc4)CC3)C(=O)c3ccccc3C2=O)cc1 | 85 | i | i | i | i | i
N#CCCn1nc(-c2ccccc2)cc1Nc1ccccc1NC(=O)c1cccs1 | 49 | i | i | i | i | i
O=C(N/N=C/c1cccs1)c1cc(-c2cccc3ccccc23)n[nH]1 | 48 | 11 | i | i | i | i
NNC(=O)c1ccc2c(c1)S(=O)(=O)NNC2=O | i | 11 | i | i | i | i
O=C(N1CCOCC1)N1CCN(c2nc(-c3ccccc3)cs2)CC1 | nt | i | i | i | i | i
COc1cccc(OC)c1C(=O)Nc1nc2cc3c(cc2s1)OCO3 | 54.2 | i | i | i | i | i
C=CCOC(=O)C1=C(C)NC(SCC(=O)NC(=O)OCC)=C(C#N)C1c1cccnc1 (stereo not drawn) | i | i | i | i | i | 5.3!
C=CCOc1c(Br)cc(CNc2ccc3[nH]c(=O)[nH]c3c2)cc1OCC | i | i | i | i | i | i
CC(C)c1ccc(OC[C@@H](O)CN2CCC(C(O)(c3ccccc3)c3ccccc3)CC2)cc1 | nt | i | i | i | i | nt
SMILES | AHR activator | hgDAF12 agonist | hcDAF-12 act | DAX1 inh-1 | ssDAF-12 act | DAX1 inh-2
O=C(CSc1nc2[nH]ncc2c(=O)[nH]1)Nc1nccs1 | i | i | i | i | 7.5 | nt
CCCNC(=O)C1CC(=O)N(c2ccc(OCc3ccc(F)cc3)cc2)C1 (stereo not drawn) | i | 12.9 | 5.9 | i | i | i
S=C(Nc1ccccc1)Nc1cccc(Cl)c1Cl | i | i | i | i | i | 6.1
Cc1ccccc1NC(=O)C1Cc2ccccc2CN1C(=O)c1ccco1 (stereo not drawn) | i | i | i | i | i | 5.4
C=CCn1c(SCCOC)nc2c1c(=O)[nH]c(=O)n2C | i | i | 6.5 | i | i | i
CCCNc1c(N)n(-c2ccccc2)c(=O)[nH]c1=O | i | i | i | i | i | 6.1
CCc1ccccc1N(CC(=O)NC(C)C)C(=O)CCC(=O)Nc1nccs1 | i | i | i | i | i | i
C[C@@H]1CN([C@H](C)CO)C(=O)CCCn2nncc2CO[C@H]1CN(C)C(=O)Nc1ccc2c(c1)OCCO2 | nt | i | i | i | 1.5 | nt
CC1(C)CC2CC(C)(CN2C(=O)c2ccc([N+](=O)[O-])cc2[N+](=O)[O-])C1 (stereo not drawn) | i | i | i | i | i | 6.7
CCn1nc(NC(=O)c2cccs2)c2cc3ccccc3nc21 | 48.0 | i | i | i | i | i
Fc1ccc2nc(-c3ccc(CN4CCC5(CC4)CNc4ccccc45)cc3)c(-c3ccccc3)nc2c1 | nt | i | i | i | i | nt
CN(C)c1ccc(NC(=O)c2ccc3nsnc3c2)cc1 | i | 11.2 | i | i | i | i
CCOC(=O)c1ccc(N=Cc2nc(-c3ccccc3)oc2OC(C)=O)cc1 | i | i | i | i | i | i

Assay outcomes from PubChem BioAssay.
